# Data from PubChem BioAssay (NCATS).
# Records with an inconclusive call do not appear. Entries that show only a call come without a potency. Active and inactive are the calls of the source. Unless noted, the call rests on the fitted dose curve; in most records, active means well fitted inhibition curve with a large enough effect; inconclusive means small, poorly fitted or top-dose-only effect; inactive means no such curve, though single readings can be large or run the other way.
# How the values were obtained:
# [1] = qHTS profiling of the MIPE4 collection as inhibitors of Plasmodium falciparum (DD2) proliferation (AID 743345; call rule not given here); settings: P. falciparum Dd2 in erythrocytes, SYBR Green DNA, 72 h; at 28.5 µM (top of the series)
# Method in brief: (§1)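 Erythrocytes infected with P. falciparum (0.3% parasitemia, 2.5% hematocrit) incubated with compounds 72 h at 37 C, 5% CO2. Lysis with saponin/Triton buffer containing SYBR Green I, overnight at room temperature in the dark; DNA fluorescence (485/535 nm) normalised to 0.29 uM artemisinin and DMSO.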
# [2] = qHTS profiling of the MIPE4 collection as inhibitors of Plasmodium falciparum (DD2) proliferation (Rep 2) (AID 743346; call rule not given here); settings: P. falciparum Dd2 in erythrocytes, SYBR Green DNA, 72 h; at 28.5 µM (top of the series)
# Method in brief: as §1
# [3] = qHTS profiling of the MIPE4 collection as inhibitors of Plasmodium falciparum (HB3) proliferation (AID 743347; call rule not given here); settings: P. falciparum HB3 in erythrocytes, SYBR Green DNA, 72 h; at 28.5 µM (top of the series)
# Method in brief: as §1
# [4] = qHTS assay for measurement of the activity of small molecule inhibitors on Zika virus induced Caspase-3 activity in human iPSC derived neural progenitor cells (hNPCs) (AID 1224857); further: nearly all actives have a fitted effect of over 65% in size
# Method in brief: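 Cells were plated at 350 per well and grown 16 to 20 hours. Compound pretreatment lasted one hour, after which ZIKV (2 FFU/cell) was added for 6 hours. Percent inhibition was normalized between uninfected and infected controls.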
# [5] = qHTS assay for measurement of the activity of small molecule inhibitors on Zika virus induced Caspase-3 activity in human astrocytoma cells (AID 1224859)
# Method in brief: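 Percent inhibition of virus-induced caspase-3/7 signal is calculated against uninfected and ZIKV-infected control cells. Cells are SNB-19, infected at 2 FFU/cell for 6 h after 1 h compound exposure.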
# [6] = Natriuretic polypeptide receptor (hNpr1) antagonism - Pilot counterscreen GloSensor control cell line (AID 1347045; calls by dose curve; further: potency means the concentration at half of the fitted maximal effect)
# Method in brief: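 This counterscreen uses HEK293 cells expressing the GIP/pGS-40F cGMP biosensor. Compound-treated cells are challenged with 50 uM sodium nitroprusside, and the luciferase signal is compared before and after stimulation.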
# [7] = biological target: Atrial natriuretic peptide receptor 2 (Homo sapiens) (UniProt P20594); assay: Natriuretic polypeptide receptor (hNpr2) antagonism - Pilot subtype selectivity assay (AID 1347050; calls by dose curve; further: potency means the concentration at half of the fitted maximal effect)
# Method in brief: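 HEK293 cells expressing hNpr2 and a GloSensor cGMP luciferase sensor, 1500/well, preloaded 2 h with 2% GloSensor reagent, compound 30 min, then 1 nM hNppC for 20 min. Antagonism from luminescence after versus baseline pre-read; LOPAC in 1:5 titrations.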
# [8] = biological target: Atrial natriuretic peptide receptor 1 (Homo sapiens) (UniProt P16066); assay: Natriuretic polypeptide receptor (hNpr1) antagonism - Pilot screen (AID 1347049; calls by dose curve;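 further: agonist-evoked cGMP luminescence read 20 min after hNppA addition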; further: potency means the concentration at half of the fitted maximal effect)
# Method in brief: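 HEK293 cells expressing hNpr1 and GloSensor cGMP luciferase, 1500/well, loaded with 2% GloSensor reagent 2 h, compound 30 min at room temperature; luminescence read before and 20 min after 0.1 nM hNppA stimulation.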
# Atrial natriuretic peptide receptor 1 (Homo sapiens), sequence (P16066 whole entry, looked up): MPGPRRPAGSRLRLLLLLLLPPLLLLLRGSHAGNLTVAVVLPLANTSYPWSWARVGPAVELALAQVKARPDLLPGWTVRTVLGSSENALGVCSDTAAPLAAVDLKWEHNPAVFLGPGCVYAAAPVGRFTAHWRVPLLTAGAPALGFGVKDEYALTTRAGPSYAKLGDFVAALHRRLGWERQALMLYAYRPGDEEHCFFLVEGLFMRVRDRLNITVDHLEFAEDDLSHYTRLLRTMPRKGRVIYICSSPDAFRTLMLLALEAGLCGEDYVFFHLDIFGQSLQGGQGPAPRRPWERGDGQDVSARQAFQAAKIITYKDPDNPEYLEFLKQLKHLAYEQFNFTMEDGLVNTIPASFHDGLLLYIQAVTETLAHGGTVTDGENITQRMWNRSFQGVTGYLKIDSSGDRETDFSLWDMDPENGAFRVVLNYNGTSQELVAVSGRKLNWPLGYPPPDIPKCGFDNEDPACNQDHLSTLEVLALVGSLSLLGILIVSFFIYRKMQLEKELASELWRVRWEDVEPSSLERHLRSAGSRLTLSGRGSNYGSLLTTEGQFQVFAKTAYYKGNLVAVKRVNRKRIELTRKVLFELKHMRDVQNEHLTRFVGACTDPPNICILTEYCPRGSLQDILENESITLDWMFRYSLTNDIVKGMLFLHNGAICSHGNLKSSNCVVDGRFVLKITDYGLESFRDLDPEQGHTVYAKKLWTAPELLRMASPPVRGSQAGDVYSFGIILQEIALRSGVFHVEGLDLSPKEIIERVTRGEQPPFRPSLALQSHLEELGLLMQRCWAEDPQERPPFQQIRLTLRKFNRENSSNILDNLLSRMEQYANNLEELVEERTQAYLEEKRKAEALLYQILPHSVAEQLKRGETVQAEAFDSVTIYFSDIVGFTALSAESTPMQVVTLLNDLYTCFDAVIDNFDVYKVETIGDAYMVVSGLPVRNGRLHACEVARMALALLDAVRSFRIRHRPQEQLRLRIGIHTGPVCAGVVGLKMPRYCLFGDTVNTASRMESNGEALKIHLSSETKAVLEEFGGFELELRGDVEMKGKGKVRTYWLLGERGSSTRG
# Atrial natriuretic peptide receptor 2 (Homo sapiens), sequence (P20594 whole entry, looked up): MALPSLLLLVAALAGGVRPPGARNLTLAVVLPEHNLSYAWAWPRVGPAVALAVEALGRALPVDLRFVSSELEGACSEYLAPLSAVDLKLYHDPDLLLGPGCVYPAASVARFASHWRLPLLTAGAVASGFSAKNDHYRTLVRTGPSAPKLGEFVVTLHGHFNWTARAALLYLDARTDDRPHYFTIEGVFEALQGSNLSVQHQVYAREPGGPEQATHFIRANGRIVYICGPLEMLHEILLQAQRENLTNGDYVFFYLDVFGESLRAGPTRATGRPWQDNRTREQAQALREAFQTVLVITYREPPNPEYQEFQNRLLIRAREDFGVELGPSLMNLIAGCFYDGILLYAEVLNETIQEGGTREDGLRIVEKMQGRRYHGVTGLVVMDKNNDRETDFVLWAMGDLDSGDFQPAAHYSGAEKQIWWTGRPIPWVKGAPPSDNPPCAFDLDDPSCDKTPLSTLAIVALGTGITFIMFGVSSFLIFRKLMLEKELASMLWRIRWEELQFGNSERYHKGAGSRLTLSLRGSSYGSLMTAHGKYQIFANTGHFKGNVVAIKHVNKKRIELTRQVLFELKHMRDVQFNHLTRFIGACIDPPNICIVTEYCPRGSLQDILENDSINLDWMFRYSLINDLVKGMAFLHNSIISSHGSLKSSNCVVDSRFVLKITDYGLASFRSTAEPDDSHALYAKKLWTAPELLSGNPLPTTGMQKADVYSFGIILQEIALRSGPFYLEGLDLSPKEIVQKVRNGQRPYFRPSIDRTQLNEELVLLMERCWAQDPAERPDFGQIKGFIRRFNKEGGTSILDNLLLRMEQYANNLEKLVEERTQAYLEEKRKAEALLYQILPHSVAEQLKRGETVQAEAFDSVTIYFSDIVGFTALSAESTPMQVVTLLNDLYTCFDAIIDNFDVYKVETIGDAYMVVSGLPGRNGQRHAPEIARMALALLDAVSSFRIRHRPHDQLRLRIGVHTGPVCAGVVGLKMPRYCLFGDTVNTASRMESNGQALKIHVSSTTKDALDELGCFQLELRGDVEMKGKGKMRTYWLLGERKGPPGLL
smiles,measurement,setting,value
NC1CONC1=O (stereo not drawn),"parasite growth remaining, % of DMSO control (lower = more inhibition)",[1],99.7%
same,"parasite growth, % of control (lower = inhibition)",[2],78.4%
same,"growth, % of control",[3],106%
Cn1cc(C(F)(F)F)nc1-c1ccc(OCC(O)CNCCOc2ccc(O)c(C(N)=O)c2)cc1 (stereo not drawn),Potency,[4],inactive
same,Potency,[5],inactive
same,Potency,[6],inactive
same,Potency,[7],inactive
CCCCCCCCCCCCCCCCCCOC[C@H](COP(=O)([O-])OCC[N+](C)(C)C)OC,Potency,[4],inactive
same,Potency,[5],inactive
same,Potency,[6],14.7 µM (active)
same,Potency,[7],8.26 µM (active)
NC(C(=O)N[C@@H]1C(=O)N2C(C(=O)O)=C(Cl)CS[C@H]12)c1ccccc1 (stereo partly drawn),Potency,[4],inactive
same,Potency,[5],inactive
same,Potency,[6],inactive
same,Potency,[7],inactive
C=C1C(=O)O[C@@H]2[C@H]3O[C@]3(C)CCC=C(C)CC[C@@H]12,Potency,[4],inactive
same,Potency,[5],inactive
same,Potency,[6],18.5 µM (active)
same,Potency,[7],11.7 µM (active)
NOCC(=O)O,Potency,[4],inactive
same,Potency,[5],inactive
same,Potency,[6],inactive
same,Potency,[7],inactive
COc1ccc(C(=O)NCc2cccnc2)cc1C(=O)NCc1cccnc1,Potency,[4],inactive
same,Potency,[5],inactive
same,Potency,[6],inactive
same,Potency,[7],inactive
NC[C@@H]1O[C@H](c2ccccc2)Cc2c1ccc(O)c2O,Potency,[4],inactive
same,Potency,[5],inactive
same,Potency,[6],inactive
same,Potency,[7],inactive
N#CC(=C(\N)Sc1ccccc1N)/C(C#N)=C(/N)Sc1ccccc1N,Potency,[4],inactive
same,Potency,[5],inactive
same,Potency,[6],18.5 µM (active)
same,Potency,[7],inactive
c1ccc(C2CN3CCSC3=N2)cc1 (stereo not drawn),Potency,[4],inactive
same,Potency,[5],inactive
same,Potency,[6],inactive
same,Potency,[7],inactive
NS(=O)(=O)c1cccc2c1c([N+](=O)[O-])cc1nc(O)c(O)nc12,Potency,[4],inactive
same,Potency,[5],inactive
same,Potency,[6],inactive
same,Potency,[7],inactive
CC(C)NC[C@H](O)COc1ccc(CC(N)=O)cc1,Potency,[4],inactive
same,Potency,[5],inactive
same,Potency,[6],inactive
same,Potency,[7],inactive
CCCCCCC/C=C\CCCCCCCCC(=O)O,Potency,[4],inactive
same,Potency,[5],inactive
same,Potency,[6],inactive
same,Potency,[7],inactive
Cn1c(=O)c2c(nc(/C=C/c3cccc(Cl)c3)n2C)n(C)c1=O,Potency,[4],inactive
same,Potency,[5],inactive
same,Potency,[6],inactive
same,Potency,[7],inactive
COC(=O)[C@H](NC(=O)c1cc(-c2ccccc2)nc2ccccc12)c1ccccc1,Potency,[4],inactive
same,Potency,[5],inactive
same,Potency,[6],inactive
same,Potency,[7],inactive
CCCCCCCCCCC/C=C\C(C)(C)/C=C\CCCC(=O)O,Potency,[4],inactive
same,Potency,[5],inactive
same,Potency,[6],inactive
same,Potency,[7],inactive
C=CCN1CCc2c(cc(O)c(O)c2Br)[C@@H](c2ccccc2)C1,Potency,[4],inactive
same,Potency,[5],inactive
same,Potency,[6],inactive
same,Potency,[7],inactive
CC[C@H](NC(=O)c1c(C)c(-c2ccccc2)nc2ccccc12)c1ccccc1,Potency,[4],inactive
same,Potency,[5],inactive
same,Potency,[6],inactive
same,Potency,[7],inactive
COc1ccc(CCn2nnnc2C2(c3ccc(C)cc3)CC2)cc1,Potency,[4],inactive
same,Potency,[5],inactive
same,Potency,[6],inactive
same,Potency,[7],inactive
COc1cc(CC(=O)O)ccc1O,Potency,[4],inactive
same,Potency,[5],inactive
same,Potency,[6],inactive
same,Potency,[7],inactive
Oc1ccc(/C=C/c2ccc(/C=C/c3ccc(O)cc3)c(Br)c2)cc1,Potency,[4],inactive
same,Potency,[5],inactive
same,Potency,[6],inactive
same,Potency,[7],inactive
N#C/C(=C\c1ccc(O)c(O)c1)C(=O)NCCc1ccccc1,Potency,[4],inactive
same,Potency,[5],inactive
same,Potency,[6],inactive
same,Potency,[7],inactive
CC[n+]1c(/C=C/C=C2/N(C)c3ccccc3C2(C)C)sc2ccccc21,Potency,[4],inactive
same,Potency,[5],inactive
same,Potency,[6],0.233 µM (active)
same,Potency,[7],0.233 µM (active)
O=c1cc(-c2ccccc2)[nH]c2nc(Cl)ccc12,Potency,[4],inactive
same,Potency,[5],inactive
same,Potency,[6],inactive
same,Potency,[7],inactive
COc1ccc2c(c1)c(CC(=O)O)c(C)n2Cc1ccc(Cl)cc1,Potency,[4],inactive
same,Potency,[5],inactive
same,Potency,[6],inactive
same,Potency,[7],inactive
CCCOC(=O)c1c(-c2ccccc2)nc(CC)c(C(=O)SCC)c1CCC,Potency,[4],inactive
same,Potency,[5],inactive
same,Potency,[6],inactive
same,Potency,[7],inactive
O=C(O)C1=CCNCC1,Potency,[4],inactive
same,Potency,[5],inactive
same,Potency,[6],inactive
same,Potency,[7],inactive
O=C(O)/C=C/c1ccc(O)c(O)c1,Potency,[4],inactive
same,Potency,[5],inactive
same,Potency,[6],inactive
same,Potency,[7],inactive
Cc1nc2c(OCc3ccccc3)cccn2c1CC#N,Potency,[4],inactive
same,Potency,[5],inactive
same,Potency,[6],inactive
same,Potency,[7],inactive
CCCn1c(=O)c2[nH]c(-c3ccc(S(=O)(=O)O)cc3)nc2n(CCC)c1=O,Potency,[4],inactive
same,Potency,[5],inactive
same,Potency,[6],inactive
same,Potency,[7],inactive
Cc1cccc(C)c1OCC(N)C(C)C (stereo not drawn),Potency,[4],inactive
same,Potency,[5],inactive
same,Potency,[6],inactive
same,Potency,[7],inactive
O=C(O)c1cc2cc(F)ccc2[nH]1,Potency,[4],inactive
same,Potency,[5],inactive
same,Potency,[6],inactive
same,Potency,[7],inactive
N=C(N)c1ccc(OCCCCCOc2ccc(C(=N)N)cc2)cc1 (tested in a mixture with another compound),Potency,[4],inactive
same,Potency,[5],inactive
same,Potency,[6],inactive
same,Potency,[7],inactive
Brc1c(Br)c(Br)c2[nH]cnc2c1Br,Potency,[4],inactive
same,Potency,[5],inactive
same,Potency,[6],inactive
same,Potency,[7],inactive
CN1CCC2(CCN3CCc4c(oc5ccccc45)C3C2)N(C)C1=O (stereo not drawn),Potency,[4],inactive
same,Potency,[5],inactive
same,Potency,[6],inactive
same,Potency,[7],inactive
N[C@@H](CCC(=O)N[C@H](CSN=O)C(=O)NCC(=O)O)C(=O)O,Potency,[4],inactive
same,Potency,[5],inactive
same,Potency,[6],inactive
same,Potency,[7],inactive
NCC(O)C1CCCCCCC1 (stereo not drawn),Potency,[4],inactive
same,Potency,[5],inactive
same,Potency,[6],inactive
same,Potency,[7],inactive
CC(C)C[C@H](NC(=O)C1OC1C(=O)O)C(=O)NCCCCN=C(N)N (stereo partly drawn),Potency,[4],inactive
same,Potency,[5],inactive
same,Potency,[6],inactive
same,Potency,[7],inactive
Nc1ccc(CCNc2ncnc3c2ncn3C2OC(CO)C(O)C2O)cc1 (stereo not drawn),Potency,[4],inactive
same,Potency,[5],inactive
same,Potency,[6],inactive
same,Potency,[7],inactive
CC(C)NC[C@H](O)COc1cccc2ccccc12,Potency,[4],inactive
same,Potency,[5],inactive
same,Potency,[8],inactive
same,Potency,[7],inactive
O=C(O)[C@H]1NCCC[C@H]1C(=O)O,Potency,[4],inactive
same,Potency,[5],inactive
same,Potency,[8],inactive
same,Potency,[7],inactive
CCCCCC[C@@H]([C@@H](C)O)n1cnc2c(N)ncnc21,Potency,[4],inactive
same,Potency,[5],inactive
same,Potency,[8],inactive
same,Potency,[7],inactive
Cc1nc(N=Nc2ccc(S(=O)(=O)O)cc2S(=O)(=O)O)c(COP(=O)(O)O)c(C=O)c1O,"parasite growth remaining, % of DMSO control (lower = more inhibition)",[1],100%
same,"parasite growth, % of control (lower = inhibition)",[2],213%
same,"growth, % of control",[3],93.6%
same,Potency,[4],inactive
same,Potency,[5],inactive
same,Potency,[8],inactive
same,Potency,[7],inactive
O=C(N[C@@H](Cc1ccccc1)C(=O)CCl)OCc1ccccc1,Potency,[4],inactive
same,Potency,[5],inactive
same,Potency,[8],10.7 µM (active)
same,Potency,[7],4.14 µM (active)
N=C(N)SCCN,Potency,[4],inactive
same,Potency,[5],inactive
same,Potency,[8],inactive
same,Potency,[7],inactive
CCCCS(=N)(=O)CC[C@H](N)C(=O)O (stereo partly drawn),Potency,[4],inactive
same,Potency,[5],inactive
same,Potency,[7],inactive
CCCn1c(=O)c2c(ncn2C)n(CCC)c1=O,Potency,[4],inactive
same,Potency,[5],inactive
same,Potency,[8],inactive
CCCCCC(O)CCCC(=O)O (stereo not drawn),Potency,[4],inactive
same,Potency,[5],inactive
same,Potency,[8],inactive
Nc1ncnc2c1nc(Sc1ccc(Cl)cc1)n2[C@H]1OC2COP(=O)(O)O[C@@H]2C1O (stereo partly drawn),Potency,[4],inactive
same,Potency,[5],inactive
same,Potency,[8],inactive
same,Potency,[7],inactive
CC(C)(C)c1ccc(/C=C/C(=O)Nc2ccc3c(c2)OCCO3)cc1,Potency,[4],inactive
same,Potency,[5],inactive
same,Potency,[8],23.9 µM (active)
